# High-throughput results as filed in PubChem BioAssay.
# HPGD inh – HPGD (human) dehydrogenase inhibition; P15428; purified HPGD, NADH fluorescence kinetic, PGE2 substrate; Potency, µM, inactives show top-dose activity change, negative = inhibition, usual class: inhibitors; 4.3% of 150,000 active; AID 894; also: potency is read from the fitted curve at half-maximal effect
#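 NADH formation kinetics: reaction with 30 uM PGE2 and 1 mM NAD+ (final), 20 nM enzyme, Tris-HCl pH 8 with Tween 20, after 15 min compound preincubation at room temperature. Fluorescence change, last versus first of five reads.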
# KinaseGlo FLuc – blocks Kinase-Glo luciferase, a counter-screen artifact | Q27757 | Kinase-Glo luciferase, ATP luminescence, 8 min | Potency, µM (titrated, usually from 38.3 µM), without a hit: at the highest dose activity change, negative = inhibition, usual class: inhibitors | 0.28% of 200,000 active; active = well fitted inhibition curve with a large enough effect; inconclusive = small, poorly fitted or top-dose-only effect; also: potency is read from the fitted curve at half-maximal effect; nearly all actives have a fitted effect of over 60% in size
#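 Recombinant Kinase-Glo luciferase, 10 uM ATP (linear range), luciferin; imidazole pH 7.2 / KCl / MgCl2 / Tween / BSA buffer; 8 min RT; luminescence.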
# Lamin A splicing – changes lamin A minigene splicing in HeLa cells; Potency, µM (highest dose often 46.1 µM), for inactives: at the top dose ratio change, negative = inhibition, actives largely listed as inhibitors; HeLa LMNA splicing GFP/RFP minigene ratio, 48 h; 0.01% of 200,000 active; AID 1487; active = well fitted inhibition curve with a large enough effect in the signal ratio, with a control signal flat, not every such curve was filed as active; inconclusive = small, poorly fitted or top-dose-only effect, or effect the other way, or a change in a side signal; the % refers to the signal ratio; also: potency is read from the fitted curve at half-maximal effect
#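 S3 HeLa cells stably expressing lamin A-EGFP splicing minigene plus DsRed2, 600 cells/well, 48 h compound exposure at 37C. Laser-scanning cytometry; analysed as GFP (500-530 nm)/RFP (575-640 nm) total intensity ratio; 0.5% DMSO vehicle.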
# ALDH1A1 block – ALDH1A1 (human) enzyme inhibition. 7.3% of 220,000 active. Potency, µM (highest dose often 75.3 µM), for inactives: at the highest dose activity, negative = inhibition, most hits filed as inhibitors. P00352. Purified ALDH1A1, NADH fluorescence, propionaldehyde substrate;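 also: potency is read from the fitted curve at half-maximal effect; plate controls were no enzyme wells and a reference inhibitor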
# Target sequence (P00352 whole entry, looked up): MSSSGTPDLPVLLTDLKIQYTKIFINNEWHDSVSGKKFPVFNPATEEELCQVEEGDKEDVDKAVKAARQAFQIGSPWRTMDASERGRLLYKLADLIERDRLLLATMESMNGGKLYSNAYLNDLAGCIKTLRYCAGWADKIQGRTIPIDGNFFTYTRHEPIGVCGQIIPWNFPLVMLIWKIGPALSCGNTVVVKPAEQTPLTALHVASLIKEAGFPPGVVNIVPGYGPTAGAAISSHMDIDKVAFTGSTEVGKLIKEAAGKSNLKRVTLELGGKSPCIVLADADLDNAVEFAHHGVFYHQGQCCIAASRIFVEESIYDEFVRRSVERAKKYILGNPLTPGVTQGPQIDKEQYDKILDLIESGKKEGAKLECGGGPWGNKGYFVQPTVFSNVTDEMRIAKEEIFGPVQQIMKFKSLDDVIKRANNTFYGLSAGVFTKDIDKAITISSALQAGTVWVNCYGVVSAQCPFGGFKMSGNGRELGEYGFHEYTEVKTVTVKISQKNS
# PNC inhibitor – perinucleolar compartment assembly inhibition | PC3M PTB-GFP, PNC prevalence imaging, 16 h; hits give low values | activity change (PNC), negative = inhibition, % at 10 µM | 3.1% of 140,000 active | AID 2417;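 active = readout at or below -70, meaning at least 70% loss of cells showing the perinucleolar compartment, a nuclear body marking cancer cells; inconclusive = readout between -30 and a set limit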;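 also: plate controls were DMSO wells for no effect and camptothecin positive control wells for full effect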
#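 Compounds are pinned in duplicate onto adhered PC3M cells stably expressing GFP-tagged PTB and incubated 16 h at 37 C. Cells are then fixed, nuclei stained with Hoechst, and PNC-positive cells counted.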
# The depositor's hits bear a star; ? = inconclusive; . = not tested or not shown; ! = not confirmed by another sample; [ ] = dose if it differs, or a comment. In the library only some 10% were active in any assay of this set; here they are far more common. Unless noted, calls follow the shape of the dose curve; as a rule, active = well fitted inhibition curve with a large enough effect (not every such curve was filed as active); inconclusive = small, poorly fitted or top-dose-only effect, or another doubt; inactive = no such curve, though single readings can be large or run the other way. Unless noted, % is scaled to controls: 0 for no effect and ±100 for the full control effect.
SMILES,HPGD inh,KinaseGlo FLuc,Lamin A splicing,ALDH1A1 block,PNC inhibitor
O=C1NC(=O)C(c2ccccc2[N+](=O)[O-])=C1Nc1ccc(O)c(Cl)c1,-14%,0%,?,28µM*!,.
CCCn1nc(NC(=O)c2cccs2)c2cc3cc(OC)ccc3nc21,?,-3%,16%,?,-90*
COc1ccc(/C=C/C(=O)c2ccc(O)cc2O)cc1,32µM*,-10%,?,?,.
O=[N+]([O-])c1ccc(O)c(/C=N/n2cnnc2)c1,-18%,3%,-14%,20µM*,18
O=C(NCc1ccccc1)c1ccc2c(=O)n(CCCN3CCCC3=O)c(=S)[nH]c2c1,-11%,-1%,11%,4.5µM*,-13
COc1ccccc1-c1n[nH]c(=S)n1Cc1ccco1,.,-3%,-6%[46 µM],3%,.
COc1cccc([C@@H]2Oc3ccc(Br)cc3C[C@H]2OC(=O)Nc2ccc(OC(F)F)cc2)c1,-8%,-1%,.,-10%,.
CC/C(=N/NC(=O)c1ccccc1)c1ccc(OCCN2CCOCC2)cc1,-23%,-6%,4%,10µM*,-12
NNC(=O)CCc1ccc2ccc3ccccc3c2c1,-11%,2%[7.66 µM],.,-11%[13.5 µM],.
CCOC(=O)c1cccc(NC(=O)N2CCC(CN3CCCCCC3)CC2)c1,.,.,16%[46 µM],.,.
CCOC(c1cc(OC)cc([N+](=O)[O-])c1OC)C(C)C(OC)[C@@H](C)/C=C/CC(=O)OC (some centres undefined),.,.,.,0%[13.5 µM],.
CC(C)OC(=O)[C@@H]1CC[C@H](C)[C@@H](CCCCO)O1,-7%,2%,.,-2%,.
O=C(COC(=O)c1ccccc1)Nc1ccc(Cl)cn1,.,.,.,5%,.
Nc1cccn2c(-c3ccc(Cl)cc3)cnc12,.,-8%,-5%[9.22 µM],28µM*,.
CC1CCCN(c2ncnc3c2cnn3-c2ccc(F)cc2)C1 (centres undefined),.,.,-5%[46 µM],.,.
COC(=O)N1C(c2ccccc2)=Cc2ccccc2C1C1(C(=O)OC)CCCC1=O (centres undefined),-7%,0%,-4%[9.22 µM],-4%,.
O=C(O)C1Cc2ccccc2CN1C(=O)c1ccccc1Cl (centres undefined),-4%,10%,0%,8%,-18
COc1ccc(S(=O)(=O)N2CCCCCC2)cc1,-9%,18%,-9%,8%,60
c1ccc(-c2csc(Nc3ccc4c(c3)OCCO4)n2)cc1,-21%,-12%,?,24µM*,-5
COc1ccc(N2CCN(c3ncnc4onc(C)c34)CC2)cc1,.,.,-10%[46 µM],.,.
CCCc1cc(O)c2c(C)cc(=O)oc2c1,-15%,2%,-18%,16µM*,440
CN(Cc1ccccc1)Cc1nc2c([nH]1)c(=O)n(C)c(=O)n2C,-6%,0%,-4%,-1%,-100*
COC(=O)c1c(NC(=O)CCCOc2ccccc2C)sc2c1CCC(C)C2 (centres undefined),.,.,11%[46 µM],.,.
O=C1C2C3CCCC3=C3CCCC3C2C(=O)N1c1ccccc1 (centres undefined),-8%,0%,-5%,25µM*,?
COC(=O)c1ccc(N(C(=O)CNC(=O)c2ccco2)C(C(=O)NC2CCCC2)c2ccco2)cc1 (centres undefined),-1%,4%,-3%,1%,-14
SMILES,HPGD inh,KinaseGlo FLuc,Lamin A splicing,ALDH1A1 block,PNC inhibitor
O=C(Nc1nc(-c2ccc3ccccc3c2)cs1)C1CCN(S(=O)(=O)c2cccs2)CC1,-9%,2%,?,-8%,-87*
CS(=O)(=O)N1CCC2(CCN(Cc3nccs3)CC2)CC1,-6%,1%,.,14%,.
Cc1cccc(CNc2ccnc(-c3ccccc3Cl)n2)c1,.,.,?,-1%,.
COc1ccc(-c2cc(C(=O)O)no2)cc1,14µM*,0%[39.9 µM],13%[46 µM],0.45µM*,.
CN1CCN(C(c2ccccn2)c2cc(Cl)c3cccnc3c2O)CC1 (centres undefined),.,0%,?,10µM*,.
CC(C)=C[C@H]1[C@@H](C(=O)Oc2ccccc2C(C)C)C1(C)C,-11%,-5%[7.66 µM],.,-2%[13.5 µM],.
COCCNC(=O)c1cccc(Nc2nc(-c3ccccc3)c3cc(Cl)ccc3n2)c1,28µM*,2%,?,-10%,-19
CCOc1ccccc1NC(=O)C1=C(C)NC(=S)NC1c1cccs1 (centres undefined),-14%,0%,?,0.63µM*,-27
O=C(COc1ccc(Br)cc1Cl)NC1CCCCC1,11µM*,2%,?,6%,19
Cc1cc(C#N)c(C)n1-c1cc(S(=O)(=O)N2CCOCC2)ccc1N1CCCC1,7.9µM*,2%,19%,4.5µM*,-27
